The compounds below were run on Plasmodium falciparum (assay: GSK_TCMDC: Inhibition of Plasmodium falciparum Dd2 in whole red blood cells, using parasite LDH activity as an index of growth. Test compounds present at 2uM).
Format: functional

SMILES | Inhibition
O=C(Cc1c[nH]cn1)Nc1cccc(-c2ccc(-c3nc4cc(F)ccc4[nH]3)cc2)c1 | 84%
O=C(N[C@H]1CCN(Cc2ccc(OCCN3CCCC3)c3ccccc23)C1)c1ccc(Cl)c(Cl)c1.O=C(O)C(F)(F)F | 51%
Br.CCc1ccccc1OCCCON1C(=N)N=C(N)NC1(C)C | 97%
COc1ccc(Nc2nccc(NCCNC(=O)c3cc4ccccc4s3)n2)cc1 | 7%
COc1cccc(NC(=O)c2ccc(NCCCN3CC(C)CC(C)C3)c([N+](=O)[O-])c2)c1 (stereo not given) | 68%
Cl.Clc1cccnc1N1CCN(c2ncccc2Cl)CC1 | 0%
CCCNCc1ccc(-c2ccc(CN(CCOC)C(=O)CC3CCCC3=O)cc2)nc1.O=C(O)C(F)(F)F (stereo not given) | 9%
C#CCN(Cc1ccc2[nH]c(N)nc(=O)c2c1)c1ccc(C(=O)N[C@@H](CCC(=O)O)C(=O)O)cc1 | 96%
CN1CCN(CC(=O)Nc2cccc(-c3ccc(-c4nc5cc(F)ccc5[nH]4)cc3)c2)CC1 | 98%
FC(F)(F)c1ccc(CNCC2CCN(Cc3ccc4c(c3)OCO4)CC2)cc1.O=C(O)C(F)(F)F | 12%
Cc1cccc(C)c1/N=C1\NC(=S)N(c2cccc(Cl)c2)C12CCC(C(C)(C)C)CC2 (stereo not given) | 53%
OC(c1ccccc1)C1CN(Cc2ccccc2)CCC1(O)c1ccccc1 (stereo not given) | 82%
CC(C)CC1c2[nH]c3ccccc3c(=O)c2CN1C(=O)OC(C)(C)C (stereo not given) | 96%
Cc1[nH]c(C)c(-c2ccc(-c3ccc4c(c3)OCO4)nc2)c(=O)c1Br | 96%
Oc1ccccc1CN1CCC2(CCCN(Cc3ccccc3F)C2)C1 (stereo not given) | 83%
CCS[C@@H]1O[C@H](COC(=O)c2ccccc2)[C@H](OC(=O)c2ccccc2)[C@H](OC(=O)c2ccccc2)[C@H]1OC(=O)c1ccccc1 | 52%
COc1ccc(-c2nc(NC(=O)CS(=O)(=O)c3ccccc3)sc2C)cc1 | 82%
Nc1ccc2[nH]cc(C3CCN(CC4CCC(NC(=O)/C=C/c5ccc(Cl)c(Cl)c5)CC4)CC3)c2n1 (stereo not given) | 93%
O=C(NC1CCCCC1)N(Cc1cccc(-c2ccc(CNCCc3ccccc3)cc2)c1)C1CCN(Cc2ccccc2)CC1.O=C(O)C(F)(F)F | 93%
O=C(Cc1ccc(Nc2nccc(Nc3cccc4[nH]ncc34)n2)cc1)Nc1ccc(C(F)(F)F)cc1 | 69%

SMILES | Inhibition
CC(C)(C)c1ccc(CNC(=O)c2cc(CNC3CCNCC3)ccc2O)cc1 | 8%
Nc1c2c(nc3ccc(NC(=O)c4ccccc4)cc13)CCCC2 | 8%
CNC(=O)NC1=NC(C)(C)N(OCc2ccc(Cl)c(Cl)c2)C(NC(=O)NC)=N1 | 0%
Cc1ccc(NCc2cccc(F)c2)cc1S(=O)(=O)N[C@@H]1CCN(C#N)C1 | 83%
CN1CCN(c2ccnc3ccc(NC(=O)Nc4ccc(Cl)c(Cl)c4)cc23)CC1 | 17%
O=C(Nc1ccc(N2CCCN(Cc3cccc(F)c3)CC2)cc1)c1ccc(F)cc1.O=C(O)C(F)(F)F | 95%
COc1cc(Cc2cnc(NCCN3CCNCC3)nc2N)ccc1OCc1ccc(C(F)(F)F)cc1 | 4%
CN(C)S(=O)(=O)c1ccc(C(=O)N(c2nc(-c3ccccc3)cs2)C2CCCCC2)cc1 | 46%
CCCCCc1cnc2nc(N)nc(N)c2c1C.Cl | 23%
Nc1nc(N)c2c(ccc3nn(C4CCCC4)cc32)n1 | 3%
Oc1ccc(C=NNC(S)=Nc2cccc3ccccc23)c(O)c1 | 72%
CC(=O)Nc1ccc(C(=O)Nc2ccc(-c3cccc(-c4nc5cc(F)ccc5[nH]4)c3)cc2)cn1 | 84%
CCCc1cn2c3c(cc(C(=O)N[C@@H](Cc4ccccc4)[C@H](O)CNC4CCCCC4)cc13)N(C)S(=O)(=O)CC2.O=CO | 98%
O=C(Nc1cccnc1)c1ccc(-c2cc3ccncc3cc2OC2CCNCC2)s1 | 12%
COC(=O)c1cccc(CNCc2cccc(-c3ccc(-c4nc5cccc(C)c5[nH]4)cc3)c2)c1.O=C(O)C(F)(F)F | 52%
COc1nc2c(CCN3CCC(NCc4ccc5c(n4)NC(=O)CO5)CC3)c(Cl)cnc2cc1F.Cl | 40%
N#Cc1ccc(CN2CCC(Oc3ccc(NC(=O)c4cccs4)cc3)C2)cc1.O=C(O)C(F)(F)F (stereo not given) | 65%
CCN(CC)S(=O)(=O)c1ccc(C(=O)Oc2ccccc2N(Cc2ccc(OC)cc2)C2=NS(=O)(=O)c3ccccc32)cc1 | 63%
COc1ccc(CCNCCCCCNCCc2ccc(Cl)cc2)cc1OC.Cl | 0%
O=C(Nc1ccc(-c2nc3ccccc3[nH]2)cc1)c1ccc(S(=O)(=O)N2CCCCC2)cc1 | 6%

The compounds below were run on HepG2 (assay: GSK_TCMDC: Percent inhibition of human HepG2 cell line. Test compounds present at 10uM.).
Format: functional

SMILES | Inhibition
O=C(Cc1c[nH]cn1)Nc1cccc(-c2ccc(-c3nc4cc(F)ccc4[nH]3)cc2)c1 | 4%
O=C(N[C@H]1CCN(Cc2ccc(OCCN3CCCC3)c3ccccc23)C1)c1ccc(Cl)c(Cl)c1.O=C(O)C(F)(F)F | 90%
Br.CCc1ccccc1OCCCON1C(=N)N=C(N)NC1(C)C | 77%
COc1ccc(Nc2nccc(NCCNC(=O)c3cc4ccccc4s3)n2)cc1 | 6%
COc1cccc(NC(=O)c2ccc(NCCCN3CC(C)CC(C)C3)c([N+](=O)[O-])c2)c1 (stereo not given) | 14%
Cl.Clc1cccnc1N1CCN(c2ncccc2Cl)CC1 | 2%
CCCNCc1ccc(-c2ccc(CN(CCOC)C(=O)CC3CCCC3=O)cc2)nc1.O=C(O)C(F)(F)F (stereo not given) | 5%
C#CCN(Cc1ccc2[nH]c(N)nc(=O)c2c1)c1ccc(C(=O)N[C@@H](CCC(=O)O)C(=O)O)cc1 | 45%
CN1CCN(CC(=O)Nc2cccc(-c3ccc(-c4nc5cc(F)ccc5[nH]4)cc3)c2)CC1 | 20%
FC(F)(F)c1ccc(CNCC2CCN(Cc3ccc4c(c3)OCO4)CC2)cc1.O=C(O)C(F)(F)F | 27%
Cc1cccc(C)c1/N=C1\NC(=S)N(c2cccc(Cl)c2)C12CCC(C(C)(C)C)CC2 (stereo not given) | 4%
OC(c1ccccc1)C1CN(Cc2ccccc2)CCC1(O)c1ccccc1 (stereo not given) | 4%
CC(C)CC1c2[nH]c3ccccc3c(=O)c2CN1C(=O)OC(C)(C)C (stereo not given) | 2%
Cc1[nH]c(C)c(-c2ccc(-c3ccc4c(c3)OCO4)nc2)c(=O)c1Br | 0%
Oc1ccccc1CN1CCC2(CCCN(Cc3ccccc3F)C2)C1 (stereo not given) | 13%
CCS[C@@H]1O[C@H](COC(=O)c2ccccc2)[C@H](OC(=O)c2ccccc2)[C@H](OC(=O)c2ccccc2)[C@H]1OC(=O)c1ccccc1 | 4%
COc1ccc(-c2nc(NC(=O)CS(=O)(=O)c3ccccc3)sc2C)cc1 | 7%
Nc1ccc2[nH]cc(C3CCN(CC4CCC(NC(=O)/C=C/c5ccc(Cl)c(Cl)c5)CC4)CC3)c2n1 (stereo not given) | 18%
O=C(NC1CCCCC1)N(Cc1cccc(-c2ccc(CNCCc3ccccc3)cc2)c1)C1CCN(Cc2ccccc2)CC1.O=C(O)C(F)(F)F | 61%
O=C(Cc1ccc(Nc2nccc(Nc3cccc4[nH]ncc34)n2)cc1)Nc1ccc(C(F)(F)F)cc1 | 12%

SMILES | Inhibition
CC(C)(C)c1ccc(CNC(=O)c2cc(CNC3CCNCC3)ccc2O)cc1 | 6%
Nc1c2c(nc3ccc(NC(=O)c4ccccc4)cc13)CCCC2 | 0%
CNC(=O)NC1=NC(C)(C)N(OCc2ccc(Cl)c(Cl)c2)C(NC(=O)NC)=N1 | 1%
Cc1ccc(NCc2cccc(F)c2)cc1S(=O)(=O)N[C@@H]1CCN(C#N)C1 | 13%
CN1CCN(c2ccnc3ccc(NC(=O)Nc4ccc(Cl)c(Cl)c4)cc23)CC1 | 0%
O=C(Nc1ccc(N2CCCN(Cc3cccc(F)c3)CC2)cc1)c1ccc(F)cc1.O=C(O)C(F)(F)F | 0%
COc1cc(Cc2cnc(NCCN3CCNCC3)nc2N)ccc1OCc1ccc(C(F)(F)F)cc1 | 12%
CN(C)S(=O)(=O)c1ccc(C(=O)N(c2nc(-c3ccccc3)cs2)C2CCCCC2)cc1 | 7%
CCCCCc1cnc2nc(N)nc(N)c2c1C.Cl | 64%
Nc1nc(N)c2c(ccc3nn(C4CCCC4)cc32)n1 | 44%
Oc1ccc(C=NNC(S)=Nc2cccc3ccccc23)c(O)c1 | 8%
CC(=O)Nc1ccc(C(=O)Nc2ccc(-c3cccc(-c4nc5cc(F)ccc5[nH]4)c3)cc2)cn1 | 13%
CCCc1cn2c3c(cc(C(=O)N[C@@H](Cc4ccccc4)[C@H](O)CNC4CCCCC4)cc13)N(C)S(=O)(=O)CC2.O=CO | 3%
O=C(Nc1cccnc1)c1ccc(-c2cc3ccncc3cc2OC2CCNCC2)s1 | 0%
COC(=O)c1cccc(CNCc2cccc(-c3ccc(-c4nc5cccc(C)c5[nH]4)cc3)c2)c1.O=C(O)C(F)(F)F | 3%
COc1nc2c(CCN3CCC(NCc4ccc5c(n4)NC(=O)CO5)CC3)c(Cl)cnc2cc1F.Cl | 17%
N#Cc1ccc(CN2CCC(Oc3ccc(NC(=O)c4cccs4)cc3)C2)cc1.O=C(O)C(F)(F)F (stereo not given) | 5%
CCN(CC)S(=O)(=O)c1ccc(C(=O)Oc2ccccc2N(Cc2ccc(OC)cc2)C2=NS(=O)(=O)c3ccccc32)cc1 | 0%
COc1ccc(CCNCCCCCNCCc2ccc(Cl)cc2)cc1OC.Cl | 32%
O=C(Nc1ccc(-c2nc3ccccc3[nH]2)cc1)c1ccc(S(=O)(=O)N2CCCCC2)cc1 | 23%
